Whole data set: some 39,000 sequences, median “fluorescence intensity (a.u.)” near 4,300, cut for the highest 2% near 39,000. Shown is part of a subset that was picked to be rich in the highest values.

The target in this assay is T1, OsSMF1 (Oryza sativa, UniProt Q6ZLB0 1-436).
T1 sequence: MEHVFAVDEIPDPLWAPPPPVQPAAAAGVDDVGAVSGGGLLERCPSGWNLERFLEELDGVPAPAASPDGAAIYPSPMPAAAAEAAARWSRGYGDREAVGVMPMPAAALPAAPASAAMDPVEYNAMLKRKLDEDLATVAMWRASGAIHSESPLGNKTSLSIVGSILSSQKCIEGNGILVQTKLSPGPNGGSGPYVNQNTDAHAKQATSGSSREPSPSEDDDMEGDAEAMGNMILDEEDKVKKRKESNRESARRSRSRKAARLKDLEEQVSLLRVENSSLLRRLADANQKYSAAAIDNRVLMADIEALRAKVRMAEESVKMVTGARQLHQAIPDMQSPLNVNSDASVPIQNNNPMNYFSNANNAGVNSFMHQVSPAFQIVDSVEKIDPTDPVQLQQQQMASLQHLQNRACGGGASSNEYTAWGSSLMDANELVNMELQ
In words: protein-binding microarray (RPBM); PBS, 2% BSA, 51.3 ng/ul salmon testes DNA, 50 uM zinc acetate, 200 nM TF, 25 C, 1 h; high values mean tight binding. Conditions: protein: recombinant; tags: N-terminal polyhistidine and DsRed monomer fusion (pET32a); chain copies: 2; label: CyDye5-dUTP incorporated in the synthesized complementary strand; 3' TTTTT single-stranded linker to array surface; dsDNA, one strand shown. In short, it runs like this:
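Binding signal is reported as fluorescence intensity per feature (arbitrary units) from an Axon 4000B scanner. Incubation used 200 nM of each Ni–NTA-purified, N-terminally polyhistidine- and DsRed-fused transcription factor from E. coli BL21-CodonPlus on a double-stranded custom Agilent array for 1 h at 25 °C, with 50 µM zinc acetate in the buffer, followed by washing.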
In the case of “CGCCGCCTCCGCCTCCGCCTCCGCTGCTCGCCGACCGGAGCGGAGTCACCTAGTGCAG”, the binding signal is 4680 fluorescence intensity (a.u.).

On to “ACATGGACTGTGGTGTGGTACACACACGGTATGTCAGAGCCGGAGTCACCTAGTGCAG”, for which the binding signal is 3220 fluorescence intensity (a.u.).

“ATAATTTGGTGTTACAGTAAACATTTGCTAATAATGGATTCGGAGTCACCTAGTGCAG”: the binding signal is 49500 fluorescence intensity (a.u.).

For the sequence “TAATTGTGATCAAAATTGTAACAAATGCACGGTCATTAAGCGGAGTCACCTAGTGCAG”, the binding signal was 3320 fluorescence intensity (a.u.).

Regarding “AGAGGAGCATCTTCTCGCCTGAGATTCCGTCGACGCCATTCGGAGTCACCTAGTGCAG”, the binding signal is 3540 fluorescence intensity (a.u.).

Consider “CATATTCTGATATTCCCATCCACGTCAGCATTTCCCCACCCGGAGTCACCTAGTGCAG”, for which the binding signal is 41000 fluorescence intensity (a.u.).

As for “TAGCAGGTTTCCTGCCAACTTGGCACACTTGCTTCGTGGTCGGAGTCACCTAGTGCAG”, the binding signal was 3620 fluorescence intensity (a.u.).

On to “ATCTAGACACGCGCGCGCGCGCGCACATATATATATATATCGGAGTCACCTAGTGCAG”, for which the binding signal was 42600 fluorescence intensity (a.u.).

With “CGCCCGAGAGCGAACGGCCGTCTGCCACGTCACTTTCGCCCGGAGTCACCTAGTGCAG”, the binding signal was 29100 fluorescence intensity (a.u.).

With “AAGCTAGTCACACATCACCATCACACACACCAAGCCACACCGGAGTCACCTAGTGCAG”, the binding signal is 4460 fluorescence intensity (a.u.).

Turning to “AGAGGGACGTCGACGCGTGGTGCCGTGGTGGTGTCGCTCGCGGAGTCACCTAGTGCAG”, the binding signal was 3400 fluorescence intensity (a.u.).

On to “TTAATTAATTAACGTATGTACTCAGGAATTATATATAATACGGAGTCACCTAGTGCAG”, for which the binding signal is 35600 fluorescence intensity (a.u.).

As to “TGACCTAATACATTCATGCTGACTAGCGTTTACGTGGCAACGGAGTCACCTAGTGCAG”, the binding signal was 14100 fluorescence intensity (a.u.).

As to “CCACGCTAAAATTGGAAGTTTGACTAAAATTAGAAGTTTACGGAGTCACCTAGTGCAG”, the binding signal is 60200 fluorescence intensity (a.u.).

“GCGTCACGTTCCTGTCGGCGGCGGCCAACGTGGCCCGCGTCGGAGTCACCTAGTGCAG”: the binding signal is 15200 fluorescence intensity (a.u.).

Consider “GAGCCTTACCGGCTCAGACTTGGCATGACGTGGACGTACACGGAGTCACCTAGTGCAG”, for which the binding signal was 22500 fluorescence intensity (a.u.).

With “GTGCCTGCTCGATCGAGTCGTGGCGGCGGCGGAGTCAACTCGGAGTCACCTAGTGCAG”, the binding signal was 3370 fluorescence intensity (a.u.).

Consider “CACCACACGAAGCAGCCACGAACGCAACGCGGGTGCGTCGCGGAGTCACCTAGTGCAG”, for which the binding signal is 3140 fluorescence intensity (a.u.).

As for “TCTTCAAACTTCCAACTTTTCCATCACATCAAAACTTTCCCGGAGTCACCTAGTGCAG”, the binding signal was 3340 fluorescence intensity (a.u.).

With “CCATGTTCCCAACCCCTCTCCCTCATTTTCCACGCGTATGCGGAGTCACCTAGTGCAG”, the binding signal was 3650 fluorescence intensity (a.u.).

“AAAGTCATGTCATCACGTATATATCACGTATACATATATACGGAGTCACCTAGTGCAG”: the binding signal is 4080 fluorescence intensity (a.u.).

On to “TAAGTGGACCTATAGGTGCACACGTGGGGAGAGGGGCGTGCGGAGTCACCTAGTGCAG”, for which the binding signal is 5690 fluorescence intensity (a.u.).

As for “CTTCAGTCCTCGGCCCATTCTCCCTTCCTTTCAGCTGGCTCGGAGTCACCTAGTGCAG”, the binding signal was 45600 fluorescence intensity (a.u.).

On to “GCAGCATAGTTAGCTTTATATCTGTTTTACGTCATCACCACGGAGTCACCTAGTGCAG”, for which the binding signal was 6330 fluorescence intensity (a.u.).

On to “ACCGCATCACATCAAGCATCCACCAACCAACCCAACAACACGGAGTCACCTAGTGCAG”, for which the binding signal was 3910 fluorescence intensity (a.u.).

On to “CGCCGCCGCCGTCGCTGCCGCCGCCGCCGCCGCCTAGGGTCGGAGTCACCTAGTGCAG”, for which the binding signal is 29300 fluorescence intensity (a.u.).

As to “CAATTCTACAATATGCCACTGAGTTTACCAAGTTATACAACGGAGTCACCTAGTGCAG”, the binding signal was 4020 fluorescence intensity (a.u.).

Take “CTACACACGAGACGTGCAAACCTGCAGATTTTGTTACTTGCGGAGTCACCTAGTGCAG”: the binding signal was 4830 fluorescence intensity (a.u.).

As to “TTAAATGCACCCCTACTCAACCCCTCAATCGACGTGTTGGCGGAGTCACCTAGTGCAG”, the binding signal was 4180 fluorescence intensity (a.u.).

With “ACTATCAAGTTCGGATTAACCGAACCAATACAACCACTCACGGAGTCACCTAGTGCAG”, the binding signal was 21900 fluorescence intensity (a.u.).

For “AAATATAGAGATTTATTAACATAACAGCCTATCCACGTGGCGGAGTCACCTAGTGCAG”, the binding signal is 17200 fluorescence intensity (a.u.).

For the sequence “GATTCAAGGTTGAGAGGACCTAAGATGTCCAATGATGTGTCGGAGTCACCTAGTGCAG”, the binding signal was 3470 fluorescence intensity (a.u.).

Consider “AAACTAGCCACGTTGGCGCCACGTCAGCCAAAACCGCCTTCGGAGTCACCTAGTGCAG”, for which the binding signal is 33700 fluorescence intensity (a.u.).

For the sequence “CTATGCCTTGTCAACATTCAACCCCTCCAATAGACTTTGTCGGAGTCACCTAGTGCAG”, the binding signal was 3210 fluorescence intensity (a.u.).

Take “GGCTTCGCCGACGGTGGCTCGGGCGACGGCGATGCTGGGGCGGAGTCACCTAGTGCAG”: the binding signal was 58600 fluorescence intensity (a.u.).

As for “AACCTGCTGTCCACTACAACGTCACATTTCAACAAATCCACGGAGTCACCTAGTGCAG”, the binding signal is 34200 fluorescence intensity (a.u.).

Consider “AAGAAACAACACACGTTAGCATTTCACTGCTATTAAGTTCCGGAGTCACCTAGTGCAG”, for which the binding signal is 5010 fluorescence intensity (a.u.).

With “ACATTCTAGCCATTCATTCTTCACACCTCATTTAATCCTACGGAGTCACCTAGTGCAG”, the binding signal is 3280 fluorescence intensity (a.u.).

In the case of “TTCACATCGTTGCAATAAATAATTATACCACTACTTCATACGGAGTCACCTAGTGCAG”, the binding signal is 24800 fluorescence intensity (a.u.).

Turning to “CGTGACGCGCAGCTCCCTGCAGCCGACCTGGCCACCCACACGGAGTCACCTAGTGCAG”, the binding signal was 3500 fluorescence intensity (a.u.).

With “TCATACTGCCATCATACCATCCTACAATAGACAAATTTAACGGAGTCACCTAGTGCAG”, the binding signal was 54300 fluorescence intensity (a.u.).

On to “AGTTCAAGAAAACTTTATATTCAAACAAGAAAATTGGGGCCGGAGTCACCTAGTGCAG”, for which the binding signal is 40900 fluorescence intensity (a.u.).

(Values after PMC7819943, “Rice protein-binding microarrays: a tool to detect cis-acting elements near promoter regions in rice”.)
